# In PubChem BioAssay (Tox21):
# Where “and” joins values, the source holds several entries; their conditions need not be identical. Identical values can stand only once. Results filed as inconclusive are left out. A call without a number means that no potency is given here. Unmarked numbers belong to inactive results. Calls of active or inactive are those of the source. The call rests on the fitted dose curve.
# Experiment: Nuclear factor erythroid 2-related factor 2/antioxidant responsive element (Nrf2/ARE) small molecule agonists: luciferase reporter gene qHTS assay in human keratinocytes (AID 1919969); further: nearly all actives have a fitted effect of over 35% in size
# Potency means the concentration at half of the fitted maximal effect.
Structure (SMILES),Potency,"activity, positive = activation"
COC(=O)NCCC[Si](OC)(OC)OC,54.5 µM (active),–
Oc1cc2c(cc1O)[C@H]1c3ccc(O)c(O)c3OC[C@@]1(O)C2,inactive,–
Cc1cc([N+](=O)[O-])ccc1N,inactive,–
O=C1c2ccccc2C(=O)c2c1ccc(O)c2O,inactive,–
CCCCN(CCCC)CC(O)c1cc(Cl)cc2c1-c1ccc(Cl)cc1/C2=C/c1ccc(Cl)cc1 (stereo unspecified),inactive,–
COc1cc2nc(N3CCN(C(=O)C4COc5ccccc5O4)CC3)nc(N)c2cc1OC (stereo unspecified),inactive,–
C=CCN1C[C@H](C(=O)N(CCCN(C)C)C(=O)NCC)C[C@@H]2c3cccc4[nH]cc(c34)C[C@H]21,inactive,–
Cc1cc2nc3c(=O)[nH]c(=O)nc-3n(C[C@H](O)[C@H](O)[C@H](O)CO)c2cc1C,inactive,–
CC1(O)CSC(C)(O)CS1 (stereo unspecified),30.6 µM (active),–
COc1ccc(C(=O)c2ccc(C)cc2)c(O)c1,31 µM (active),–
O=[N+]([O-])c1cc(N(CCO)CCO)ccc1NCCO,inactive,–
Cc1ccc(N/N=c2\c(=O)cc/c(=N\Nc3ccc(S(=O)(=O)O)cc3)c2=O)c(C)c1,inactive,–
CC1=NN(c2cc(S(=O)(=O)O)ccc2Cl)C(=O)C1N=Nc1ccccc1 (stereo unspecified),inactive,–
C=C[C@](C)(O)CC[C@@H]1[C@@]2(C)CCCC(C)(C)[C@@H]2CC[C@@]1(C)O,inactive,–
COc1cc([N+](=O)[O-])ccc1N,inactive,–
O=C1CCCCCN1SSN1CCCCCC1=O,24.3 µM (active),–
CCCCCCCCCCCCN1CCCC1=O,inactive,–
OCCN1CCN(CC/C=C2/c3ccccc3Sc3ccc(C(F)(F)F)cc32)CC1,inactive,–

Structure (SMILES),Potency,"activity, positive = activation"
O=c1cc(-c2ccccc2)oc2cc(O)cc(O)c12,24.3 µM (active),–
CCCCCCCC/C=C\CCCCCCCC(=O)N(CCO)CCO,inactive,–
C=CC(=C)CCC=C(C)C,68.6 µM (active),–
CC1(C)O[C@@H]2C[C@H]3[C@@H]4CCC5=CC(=O)C=C[C@]5(C)[C@H]4[C@@H](O)C[C@]3(C)[C@]2(C(=O)CO)O1,inactive,–
CN1CCN(c2cc3c(nn2)Oc2ccccc2N3C)CC1,–,17.2% [at 19 µM]
COc1ccccc1OCCNCC(O)COc1cccc2[nH]c3ccccc3c12 (stereo unspecified),inactive,–
CC(C)=CCC[C@](C)(O)[C@@H]1CC=C(C)CC1,54.5 µM (active),–
O=C(CC(=O)c1ccccc1)c1ccccc1,32.9 µM (active),–
CCCCCCCCCCCCCCCS(=O)(=O)Oc1ccccc1,inactive,–
OC(CCN1CCCCC1)(c1ccccc1)C1CC2C=CC1C2 (stereo unspecified),inactive,–
CCCCCCCC/C=C/CCCCCCCC1=NCCN1CCO,inactive,–
C=CC[N+]1([C@H]2C[C@H]3[C@@H]4CC[C@H]5C[C@H](OC(C)=O)[C@@H](N6CCCCC6)C[C@]5(C)[C@H]4CC[C@]3(C)[C@H]2OC(=O)CC)CCCCC1,inactive,–
C=Cc1ccc(S(=O)(=O)O)cc1,inactive,–
Nc1cc(Cl)c([N+](=O)[O-])cc1O,inactive,–
O=C1c2ccccc2C(=O)N1SC1CCCCC1,21.7 µM (active) and 24.3 µM (active),–
Nc1ccc(O)c(N)c1,inactive,–
O=C1c2ccccc2C(=O)c2c(O)c(O)cc(O)c21,inactive,–
C1CN(SSN2CCOCC2)CCO1,13.5 µM (active) and 68.6 µM (active),–
